According to PubChem BioAssay (Tox21):
Where “and” joins values, the source holds several entries; their conditions need not be identical. Equal entries are not always repeated. Results filed as inconclusive are left out. Entries that show only a call come without a potency. Calls of active or inactive are those of the source. Calls follow the shape of the dose curve; as a rule, active = well fitted curve in the direction sought with a large enough effect in the repeat runs; inconclusive = weak or mixed curves; inactive = no such curve, though single readings can be large; an effect the other way counts as inactive or inconclusive.

Assay: qHTS assay for identifying genotoxic compounds that show differential cytotoxicity against isogenic chicken DT40 cell lines with known DNA damage response pathways - Rev3 mutant cell line (AID 743014); also: nearly all actives have a fitted effect of over 55% in size
Conditions: chicken DT40 Rev3-/- viability, CellTiter-Glo, 40 h; series mostly up to 68.4 µM
Potency is read from the fitted curve at half-maximal effect.

| Structure (SMILES) | Potency |
| --- | --- |
| N#CC(Cl)(Cl)Cl | inactive |
| Cc1cccc(C#N)c1 | inactive |
| CC(Cl)(Cl)[N+](=O)[O-] | inactive |
| Nc1cc(Cl)ccc1O | 14.9 µM (active) |
| [O]=[Cd] | inactive |
| Nc1ccccc1Cl | inactive |
| CCCCc1ccc(O)cc1 | inactive |
| BrCCCCCCBr | inactive |
| COc1cccc2c1cc([N+](=O)[O-])c1c(C(=O)O)cc3c(c12)OCO3 | 0.137 µM (active) |
| O=C(O)c1ccc2[nH]cc(CCCCN3CC=C(c4ccccc4)CC3)c2c1 | inactive |
| C#C[C@]1(O)C=C[C@H]2[C@@H]3CCC4=CC(=O)CC[C@@H]4[C@H]3CC[C@@]21CC | 26.6 µM (active) |
| CN1CCC(O)(c2ccc(F)cc2)C(C(=O)c2ccc(F)cc2)C1 (stereo not given) | 13.3 µM (active) |
| CCCSC(=O)N(CCC)CCC | inactive |
| CN(N=O)C(N)=O | inactive |
| C[C@H]1CCC[C@H](O)CCCCCc2cc(O)cc(O)c2C(=O)O1 | 26.6 µM (active) and 27.5 µM (active) |
| COc1cc(OC)nc(Oc2cccc(Oc3nc(OC)cc(OC)n3)c2C(=O)O)n1 | inactive |
| CCNc1nc(NC(C)C)nc(OC)n1 | inactive |
| CCC(=O)c1ccccc1 | inactive |

| Structure (SMILES) | Potency |
| --- | --- |
| CCCCOC(=O)c1ccccc1C(=O)O | inactive |
| O=[N+]([O-])c1cccc2c([N+](=O)[O-])cccc12 | inactive |
| Cc1ccccc1CO[C@@H]1C[C@@]2(C(C)C)CC[C@]1(C)O2 | 48.6 µM (active) |
| COC(=O)C(c1ccccc1)C1CCCCN1 (stereo not given) | inactive |
| Cc1cnc[nH]1 | inactive |
| CCOP(=S)(OCC)Oc1ncn(-c2ccccc2)n1 | 34.4 µM (active) |
| c1cc[c]([Hg][c]2ccccc2)cc1 | 0.243 µM (active) |
| Nc1cc2c3c(c1)C(c1ccccc1)=N[C@@H](NC(=O)c1cccnc1)C(=O)N3CC2 | inactive |
| CNC(=O)Oc1ccccc1C1OCCO1 | inactive |
| CC1=C(C(=O)Nc2ccccc2)S(=O)(=O)CCO1 | 15.3 µM (active) |
| COCC(=O)N(c1c(C)cccc1C)N1CCOC1=O | inactive |
| CCCCOP(=O)(O)OCCCC | inactive |
| NC(=S)C(N)=S | inactive |
| CC(C)CC#N | inactive |
| O=C1c2ccccc2C(=O)c2ccccc21 | inactive |
| COc1ncc(F)c2nc(S(=O)(=O)Nc3c(F)cccc3F)nn12 | inactive |
| CC1(C)C(=O)NC(=O)NC1=O | inactive |

Assay: qHTS assay for identifying genotoxic compounds that show differential cytotoxicity against isogenic chicken DT40 cell lines with known DNA damage response pathways - Rad54/Ku70 mutant cell line (AID 743015); also: nearly all actives have a fitted effect of over 60% in size
Conditions: DT40 Rad54/Ku70 mutant viability, CellTiter-Glo, 40 h; series mostly up to 66.8 µM

| Structure (SMILES) | Potency |
| --- | --- |
| N#CC(Cl)(Cl)Cl | inactive |
| Cc1cccc(C#N)c1 | inactive |
| CC(Cl)(Cl)[N+](=O)[O-] | inactive |
| Nc1cc(Cl)ccc1O | 9.37 µM (active) |
| [O]=[Cd] | inactive |
| Nc1ccccc1Cl | inactive |
| CCCCc1ccc(O)cc1 | inactive |
| BrCCCCCCBr | inactive |
| COc1cccc2c1cc([N+](=O)[O-])c1c(C(=O)O)cc3c(c12)OCO3 | 0.193 µM (active) |
| O=C(O)c1ccc2[nH]cc(CCCCN3CC=C(c4ccccc4)CC3)c2c1 | inactive |
| C#C[C@]1(O)C=C[C@H]2[C@@H]3CCC4=CC(=O)CC[C@@H]4[C@H]3CC[C@@]21CC | 23.7 µM (active) |
| CN1CCC(O)(c2ccc(F)cc2)C(C(=O)c2ccc(F)cc2)C1 (stereo not given) | 13.3 µM (active) |
| CCCSC(=O)N(CCC)CCC | inactive |
| CN(N=O)C(N)=O | inactive |
| C[C@H]1CCC[C@H](O)CCCCCc2cc(O)cc(O)c2C(=O)O1 | 16.8 µM (active) and 43.6 µM (active) |
| COc1cc(OC)nc(Oc2cccc(Oc3nc(OC)cc(OC)n3)c2C(=O)O)n1 | inactive |
| CCNc1nc(NC(C)C)nc(OC)n1 | inactive |
| CCC(=O)c1ccccc1 | inactive |

| Structure (SMILES) | Potency |
| --- | --- |
| CCCCOC(=O)c1ccccc1C(=O)O | inactive |
| O=[N+]([O-])c1cccc2c([N+](=O)[O-])cccc12 | inactive |
| Cc1ccccc1CO[C@@H]1C[C@@]2(C(C)C)CC[C@]1(C)O2 | 54.5 µM (active) |
| COC(=O)C(c1ccccc1)C1CCCCN1 (stereo not given) | inactive |
| Cc1cnc[nH]1 | inactive |
| CCOP(=S)(OCC)Oc1ncn(-c2ccccc2)n1 | 48.6 µM (active) |
| c1cc[c]([Hg][c]2ccccc2)cc1 | 0.193 µM (active) |
| Nc1cc2c3c(c1)C(c1ccccc1)=N[C@@H](NC(=O)c1cccnc1)C(=O)N3CC2 | inactive |
| CNC(=O)Oc1ccccc1C1OCCO1 | inactive |
| CC1=C(C(=O)Nc2ccccc2)S(=O)(=O)CCO1 | 17.2 µM (active) |
| COCC(=O)N(c1c(C)cccc1C)N1CCOC1=O | inactive |
| CCCCOP(=O)(O)OCCCC | inactive |
| NC(=S)C(N)=S | inactive |
| CC(C)CC#N | inactive |
| O=C1c2ccccc2C(=O)c2ccccc21 | inactive |
| COc1ncc(F)c2nc(S(=O)(=O)Nc3c(F)cccc3F)nn12 | inactive |
| CC1(C)C(=O)NC(=O)NC1=O | inactive |

Assay: qHTS assay to identify small molecule antagonists of the androgen receptor (AR) signaling pathway - cell viability counter screen (AID 743033; also: nearly all actives have a fitted effect of over 45% in size)
Conditions: AR-bla HEK293 viability, CellTiter-Glo luminescence, 16 h; series mostly up to 58.5 µM

| Structure (SMILES) | Potency |
| --- | --- |
| N#CC(Cl)(Cl)Cl | inactive |
| Cc1cccc(C#N)c1 | inactive |
| CC(Cl)(Cl)[N+](=O)[O-] | inactive |
| Nc1cc(Cl)ccc1O | inactive |
| [O]=[Cd] | inactive |
| Nc1ccccc1Cl | inactive |
| CCCCc1ccc(O)cc1 | inactive |
| BrCCCCCCBr | inactive |
| COc1cccc2c1cc([N+](=O)[O-])c1c(C(=O)O)cc3c(c12)OCO3 | 12.3 µM (active) |
| O=C(O)c1ccc2[nH]cc(CCCCN3CC=C(c4ccccc4)CC3)c2c1 | inactive |
| C#C[C@]1(O)C=C[C@H]2[C@@H]3CCC4=CC(=O)CC[C@@H]4[C@H]3CC[C@@]21CC | inactive |
| CN1CCC(O)(c2ccc(F)cc2)C(C(=O)c2ccc(F)cc2)C1 (stereo not given) | inactive |
| CCCSC(=O)N(CCC)CCC | inactive |
| CN(N=O)C(N)=O | inactive |
| C[C@H]1CCC[C@H](O)CCCCCc2cc(O)cc(O)c2C(=O)O1 | inactive |
| COc1cc(OC)nc(Oc2cccc(Oc3nc(OC)cc(OC)n3)c2C(=O)O)n1 | inactive |
| CCNc1nc(NC(C)C)nc(OC)n1 | inactive |
| CCC(=O)c1ccccc1 | inactive |

| Structure (SMILES) | Potency |
| --- | --- |
| CCCCOC(=O)c1ccccc1C(=O)O | inactive |
| O=[N+]([O-])c1cccc2c([N+](=O)[O-])cccc12 | inactive |
| Cc1ccccc1CO[C@@H]1C[C@@]2(C(C)C)CC[C@]1(C)O2 | inactive |
| COC(=O)C(c1ccccc1)C1CCCCN1 (stereo not given) | inactive |
| Cc1cnc[nH]1 | inactive |
| CCOP(=S)(OCC)Oc1ncn(-c2ccccc2)n1 | inactive |
| c1cc[c]([Hg][c]2ccccc2)cc1 | inactive |
| Nc1cc2c3c(c1)C(c1ccccc1)=N[C@@H](NC(=O)c1cccnc1)C(=O)N3CC2 | inactive |
| CNC(=O)Oc1ccccc1C1OCCO1 | inactive |
| CC1=C(C(=O)Nc2ccccc2)S(=O)(=O)CCO1 | inactive |
| COCC(=O)N(c1c(C)cccc1C)N1CCOC1=O | inactive |
| CCCCOP(=O)(O)OCCCC | inactive |
| NC(=S)C(N)=S | inactive |
| CC(C)CC#N | inactive |
| O=C1c2ccccc2C(=O)c2ccccc21 | inactive |
| COc1ncc(F)c2nc(S(=O)(=O)Nc3c(F)cccc3F)nn12 | inactive |
| CC1(C)C(=O)NC(=O)NC1=O | inactive |
